# Values quoted from earlier work in PubChem BioAssay AID977611.
# Screen size: about 3,900 compounds; about 3,900 (100%) were called active. Cut-off not given; nearly all actives show Kd up to about 4200 µM. So high a share suggests a set chosen from earlier hits. This is one part of the list. Non-standard residues stand in square brackets, D forms with d. Square brackets hold non-standard residues; d marks the D form. Residues, ends and D or L forms follow the SMILES beside them. Peptide text beside a SMILES is read from it. *: point of attachment. Lys(Me3) = C[N+](C)(C)CCCC[C@H](N)C(=O)O; Orn(CH(NH2)2) = NC(N)NCCC[C@H](N)C(=O)O; For = O=C*
# Assay: PubChem AID 977611
# Settings: PDB protein-ligand complexes, literature Kd
compound,measurement,setting,value
Cc1ccc(-c2cc3c(NC[P+](O)(O)O)ncnc3s2)cc1,Kd,"protein: Farnesyl pyrophosphate synthase, human FPPS, PDB entry 4lph",9.2 µM (active)
Cc1ccc(-c2cc3c(NC([P+](O)(O)O)[P+](O)(O)O)ncnc3s2)cc1,Kd,"protein: Farnesyl pyrophosphate synthase, human FPPS, PDB entry 4lpg",55.6 µM (active)
N#Cc1c(Oc2ccc(F)c(NC(=O)Cc3cccc(C(F)(F)F)c3)c2)ccc2nc(NC(=O)C3CC3)sc12,Kd,"protein: Serine/threonine-protein kinase B-raf, PDB entry 4ksp",0.0016 µM (active)
O=C(c1ccccc1)N(O)CC[C@@H](c1ccc(Cl)c(Cl)c1)[P+](O)(O)O,Kd,"protein: 1-DEOXY-D-XYLULOSE 5-PHOSPHATE REDUCTOISOMERASE, PDB entry 3zhx",0.21 µM (active)
O=C(c1ccccc1Cn1cncn1)N(O)CC[C@@H](c1ccc(Cl)c(Cl)c1)[P+](O)(O)O,Kd,"protein: 1-DEOXY-D-XYLULOSE 5-PHOSPHATE REDUCTOISOMERASE, PDB entry 3zi0",0.04 µM (active)
O=C(c1ccccc1Nc1cccc(C(F)(F)F)c1)N(O)CC[C@@H](c1ccc(Cl)c(Cl)c1)[P+](O)(O)O,Kd,"protein: 1-DEOXY-D-XYLULOSE 5-PHOSPHATE REDUCTOISOMERASE, PDB entry 3zhz",0.09 µM (active)
CSCC[C@H](NC(=O)[C@H](CC(C)C)NC(=O)[C@H](CCCCN(C)C)NC(=O)[C@H](CCCCN)NC(=O)[C@H](Cc1cnc[nH]1)NC(=O)[C@H](CCCN=C(N)N)NC(=O)[C@H](CO)NC(=O)[C@@H](NC(=O)[C@@H](N)CO)[C@@H](C)O)C(=O)N[C@@H](Cc1ccccc1)C(=O)N[C@@H](CCCCN)C(=O)N[C@H](C(=O)O)[C@@H](C)O,Kd,"protein: Tumor suppressor p53-binding protein 1, 53BP1 tandem Tudor domains, PDB entry 2mwp",0.9 µM (active)
CC(C)C[C@H](NC(=O)[C@H](Cc1cnc[nH]1)NC(=O)[C@H](CO)NC(=O)[C@H](CO)NC(=O)[C@H](Cc1cnc[nH]1)NC(=O)[C@H](C)NC(=O)[C@@H](N)CCCN=C(N)N)C(=O)N[C@@H](CCCCN(C)C)C(=O)N[C@@H](CO)C(=O)N[C@@H](CCCCN)C(=O)N[C@@H](CCCCN)C(=O)NCC(=O)N[C@@H](CCC(N)=O)C(=O)N[C@@H](CO)C(=O)N[C@H](C(=O)O)[C@@H](C)O,Kd,"protein: Tumor suppressor p53-binding protein 1, 53BP1 tandem Tudor domains, PDB entry 2mwo",20 µM (active)
CC(C)C[C@H](NC(=O)[C@H](CC(=O)O)NC(=O)CNC(=O)[C@H](CCCN=C(N)N)NC(=O)CNC(=O)[C@H](Cc1cnc[nH]1)NC=O)C(=O)NCC(=O)N[C@@H](CCCN=C(N)N)C(=O)N[C@@H](CC(C)C)C(=O)N[C@@H](CCCCN)C(=O)N[C@@H](CCCCN)C(N)=O (For-HGRGDLGRLKK-NH2),Kd,"protein: Integrin alpha V beta 6, PDB entry 4um9",0.0085 µM (active)
CC(C)C[C@H](NC(=O)[C@@H](NC(=O)[C@H](CCCC[N+](C)(C)C)NC(=O)[C@H](CCCNC(N)N)NC(=O)[C@H](Cc1cnc[nH]1)NC(=O)[C@@H](N)CCCNC(N)N)C(C)C)C(=O)N[C@H](C=O)CCCNC(N)N (H-[Orn(CH(NH2)2)]H[Orn(CH(NH2)2)][Lys(Me3)]VL[Orn(CH(NH2)2)]-aldehyde),Kd,"protein: Polycomb protein EED residues 77-441, PDB entry 3ij1",20 µM (active)
CC(C)C[C@H](NC(=O)[C@@H](NC(=O)[C@@H](CCCC[N+](C)(C)C)NC(=O)[C@H](CCCNC(N)N)NC(=O)[C@H](Cc1cnc[nH]1)NC(=O)[C@@H](N)CCCNC(N)N)C(C)C)C(=O)N[C@@H](CCCNC(N)N)C(=O)O,Kd,"protein: JMJD2A-tudor, PDB entry 2qqs",0.4 µM (active)
CC(C)C[C@H](NC(=O)[C@@H](NC(=O)[C@H](CCCC[N+](C)(C)C)NC(=O)[C@H](CCCNC(N)N)NC(=O)[C@@H](N)Cc1cnc[nH]1)C(C)C)C(=O)N[C@@H](CCCNC(N)N)C(=O)O (H-H[Orn(CH(NH2)2)][Lys(Me3)]VL[Orn(CH(NH2)2)]-OH),Kd,"protein: Polycomb protein EED, PDB entry 3jpx",235 µM (active)
CN(C)c1ccc(C(c2ccc(N(C)C)cc2)c2ccc(N(C)C)cc2)cc1,Kd,"protein: Putative regulatory protein, PDB entry 3vw1",21.2 µM (active)
CN(C)c1ccc(C(c2ccc(O)cc2)c2ccc(N(C)C)cc2)cc1,Kd,"protein: Immunoglobulin lambda variable domain L5(L89S), PDB entry 4k3h",0.14 µM (active)
Nc1ccc2[nH]c(=O)c3ccccc3c2c1,Kd,"protein: Putative ADP-ribosyltransferase Certhrax, PDB entry 4fk7",5.8 µM (active)
Nc1ncnc2c1ncn2[C@@H]1O[C@H](CO)[C@@H](O[P+](O)(O)OC[C@H]2O[C@@H](n3ccc(=O)[nH]c3=O)[C@H](O)[C@@H]2O)[C@H]1O,Kd,"protein: Poly(A) RNA polymerase protein cid1, PDB entry 4nku",21.3 µM (active)
Nc1ncnc2c1ncn2[C@@H]1O[C@H](CO[P+](O)(O)O[P+](O)(O)N[P+](O)(O)O)[C@@H](O)[C@H]1O,Kd,"protein: INOSITOL-PENTAKISPHOSPHATE 2-KINASE, PDB entry 4axd",37 µM (active)
same,Kd,"protein: N-acetylhexosamine 1-phosphate kinase NahK, PDB entry 4ock",8.3 µM (active)
same,Kd,"protein: N-acetylhexosamine 1-phosphate kinase NahK, PDB entry 4ocv",8.3 µM (active)
same,Kd,"protein: Osmolarity sensor protein EnvZ, Histidine kinase, PDB entry 4kp4",6.8 µM (active)
Nc1ncnc2c1ncn2[C@@H]1O[C@H](CO[P+](O)(O)O)[C@@H](O)[C@H]1O[C@H]1O[C@H](CO[P+](O)(O)O)[C@@H](O)[C@H]1O,Kd,"protein: E3 ubiquitin-protein ligase RNF146 RNF146(RING-WWE), PDB entry 4qpl",0.039 µM (active)
Nc1ncnc2c1ncn2[C@@H]1O[C@H](CO[P+](O)(O)OS(O)(O)O)[C@@H](O)[C@H]1O,Kd,"protein: Adenylyl-sulfate kinase 1, chloroplastic, PDB entry 4fxp",80.4 µM (active)
Nc1ncnc2c1ncn2[C@@H]1O[C@H](CO[P+](O)(O)O[P+](O)(O)OC[C@H]2O[C@H](O)[C@H](O)[C@@H]2O)[C@@H](O)[C@H]1O,Kd,"protein: Poly [ADP-ribose] polymerase 14 MACRO DOMAIN 1, PDB entry 3q6z",192 µM (active)
same,Kd,"protein: Poly [ADP-ribose] polymerase 14 MACRO DOMAIN 1 and 2, PDB entry 3vfq",6.4 µM (active)
same,Kd,"protein: Poly [ADP-ribose] polymerase 14 MACRO DOMAIN 2, PDB entry 3q71",6 µM (active)
same,Kd,"protein: Poly [ADP-ribose] polymerase 14 MACRO DOMAIN 3, PDB entry 4abk",1.9 µM (active)
Nc1ncnc2c1ncn2[C@@H]1O[C@H](CO[P+](O)(O)O[P+](O)(O)O[P+](O)(O)O[P+](O)(O)O[P+](O)(O)OC[C@H]2O[C@@H](n3cnc4c(N)ncnc43)[C@H](O)[C@@H]2O)[C@@H](O)[C@H]1O,Kd,"protein: Adenylate kinase, PDB entry 4w5j",0.057 µM (active)
